Bioassay records (PubChem BioAssay)
tim23-1 inh: growth inhibitors of tim23-1 mutant yeast, primary screen, luminescence, uHTS. S. cerevisiae tim23-1 growth, BacTiter-Glo luminescence, 24 h. inhibition, % at 20 µM. 330,000 compounds, 1.3% hits. AID 463212, 2010;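 active = growth inhibition of the mutant yeast at or above 50%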;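 note: temperature-sensitive mutant grown at 25 °C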
PfHsp90 yeast 2: growth inhibition of PfHsp90-expressing yeast, primary screen, antimalarial PfHsp90 inhibitor project, S. cerevisiae, BacTiter-Glo luminescence, single point, set 2; BacTiter-Glo ATP, 48 h; yeast lacking PDR1 and PDR3 efflux regulators; inhibition, % at 9.4 µM; 310,000 compounds, 0.32% hits; AID 504621, 2011;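 active = every replicate shows inhibition above about 80%, whatever the replicate mean, limit read from the data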
EBI2 block: EBI2 receptor antagonists, beta-arrestin recruitment, primary screen, cell-based, luminescence, 7a,25-OHC stimulation, uHTS. inhibition, % at 5 µM. 7a,25-OHC stimulated. 360,000 compounds, 0.81% hits. G-protein coupled receptor 183 (Homo sapiens), P32249; in the data active = inhibition above about 38%;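 note: enzyme fragment complementation signal reports receptor beta-arrestin coupling in cells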
Target sequence (P32249 whole entry, looked up, the tested form may be a part): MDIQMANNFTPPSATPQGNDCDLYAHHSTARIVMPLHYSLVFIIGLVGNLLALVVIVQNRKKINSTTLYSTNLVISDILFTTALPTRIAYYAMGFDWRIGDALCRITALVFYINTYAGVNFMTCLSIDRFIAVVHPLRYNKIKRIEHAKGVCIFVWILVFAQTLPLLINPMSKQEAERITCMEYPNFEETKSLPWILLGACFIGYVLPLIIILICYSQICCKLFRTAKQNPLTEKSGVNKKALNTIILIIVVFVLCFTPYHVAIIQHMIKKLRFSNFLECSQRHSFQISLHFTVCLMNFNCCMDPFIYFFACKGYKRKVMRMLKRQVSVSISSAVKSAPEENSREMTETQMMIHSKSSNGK
SKKanGAS inh: S. pyogenes SKKanGAS growth inhibitors in kanamycin, primary screen, streptokinase expression inhibitor project, SKKanGAS strain, BacTiter-Glo luminescence | 6 h | inhibition, % at 7.5 µM | 300,000 compounds, 1.3% hits;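 active = mean replicate score, as percent of positive control median, at least 50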;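 note: strain carries kanamycin resistance gene driven by streptokinase promoter and grows in 40 µg/ml kanamycin; loss of luminescence reflects streptokinase promoter inhibition or plain growth inhibition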
TIM10 inh: growth inhibitors of isogenic TIM10 control yeast, primary screen, counter-screen for tim10-1 yeast inhibitor project, luminescence, uHTS; 330,000 compounds, 1.4% hits; S. cerevisiae TIM10 strain growth, BacTiter-Glo luminescence, 24 h; AID 463195, 2010; inhibition, % at 10 µM;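 active = inhibition of 40% or more at the single tested concentration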;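 note: wild-type TIM10 isogenic control strain grown at permissive 25 °C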
tim10-1 inh: growth inhibitors of tim10-1 mutant yeast, primary screen, luminescence, uHTS; S. cerevisiae tim10-1 ts strain growth, BacTiter-Glo, 24 h; inhibition, % at 20 µM; 330,000 compounds, 2.2% hits; AID 463190, 2010;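 active = inhibition of at least 40%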;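 note: mutant grown at 25 °C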
tim10-1 conf: growth inhibitors of tim10-1 mutant yeast, confirmation, single concentration, luminescence, S. cerevisiae; shares compounds with tim10-1 inh; S. cerevisiae tim10-1 ts strain growth, BacTiter-Glo, 24 h; 7,400 compounds, 56% hits; AID 463213, 2010; inhibition, % at 20 µM;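 active = inhibition of yeast growth at or above a set limit in either of two repeat tests at 20 µM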;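 note: tim10-1 mutant grown at permissive 25 °C to find synthetic lethal compounds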
tim10 confirm: growth inhibitors of wild-type TIM10 yeast, confirmation, counter-screen for tim10-1 synthetic lethality project, single concentration, luminescence, S. cerevisiae | shares compounds with TIM10 inh | S. cerevisiae tim10 strain growth, BacTiter-Glo luminescence, 24 h | inhibition, % at 10 µM | 4,600 compounds, 63% hits | AID 463215, 2010;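 active = inhibition of yeast growth at or above a set limit in either of two replicates at 10 µM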; note: this counterscreen used the strain with wild-type TIM10
Each line names hits and unclear results; the compound was inactive in the other large screens (follow-up assays come after a bar, where shown). The list is not random: actives were taken first. Their share in the collection is about 4.7%.

COc1ccccc1C/C(N)=N/OC(=O)COc1ccc(C)cc1C	TIM10 inh 43, tim10-1 inh 48 | tim10-1 conf 42 | tim10 confirm 35
CS(=O)(=O)c1ccc(Sc2nc3ccccc3s2)c([N+](=O)[O-])c1	TIM10 inh 41.7, tim10-1 inh 45.9 | tim10-1 conf 38.0 | tim10 confirm inactive
O=C(/C=C/c1cccc([N+](=O)[O-])c1)OCC(=O)N1CCCCC1	none (no result: tim23-1 inh, PfHsp90 yeast 2, SKKanGAS inh, TIM10 inh, tim10-1 inh)
Nc1ncc(-c2ccccc2)c(-c2ccc(OCc3ccccc3)cc2O)n1	none
CCCCC(=O)N/N=C(/C)C1=C(C)C(C)(C)OC1=O	none
CC(C)N1C(=O)CCC1C(=O)NCCc1ccc(Cl)cc1 (configuration not stated)	none
Cc1cc(C)c2sc(N(CCCN(C)C)C(=O)c3ccc(S(=O)(=O)N4CCCc5ccccc54)cc3)nc2c1	TIM10 inh 51.4, tim10-1 inh 54.0 | tim10-1 conf 41.0 | tim10 confirm 33.0
COc1ccc(-c2ccnc3nc(N4CCN(c5ccccc5)CC4)nn23)cc1	TIM10 inh 47, tim10-1 inh 43 (no result: PfHsp90 yeast 2) | tim10-1 conf 36 | tim10 confirm inactive
OC(CNCC(c1ccc(Cl)cc1Cl)c1c[nH]c2ccccc12)c1ccccc1 (configuration not stated)	SKKanGAS inh 80, TIM10 inh 59, tim10-1 inh 54 (no result: PfHsp90 yeast 2) | tim10-1 conf inactive | tim10 confirm 61
Cc1ccccc1NC1=C/C(=N\S(=O)(=O)c2cccs2)c2ccccc2C1=O	SKKanGAS inh 90, TIM10 inh 67, tim10-1 inh 82 | tim10-1 conf 77 | tim10 confirm 54
O=S(=O)(c1ccc2c(c1)OCCO2)N1CCC(n2cnc3cc(F)ccc32)CC1	none
COc1ccc(C(=O)CN2Cc3ccccc3C2=N)cc1	none
O=C(/C=C/c1cccs1)c1cc(Cl)ccc1O	none
CC(=O)Nc1ccc2nc(C3CC3)n(Cc3ccc(Cl)cc3)c(=O)c2c1	none (no result: SKKanGAS inh)
COc1cccc(OCCc2c(C)n[nH]c2C)c1	none
NC(=O)Cn1cnc2nc3n(c2c1=O)CCC3	none
CC(=NCc1ccco1)c1c(C)[nH]n(-c2nc3ccccc3s2)c1=O	none
CCS(=O)(=O)N1Cc2ccccc2CC1C(=O)NC(C)C12CC3CC(CC(C3)C1)C2 (configuration not stated)	TIM10 inh 47, tim10-1 inh 41 | tim10-1 conf 30 | tim10 confirm inactive
COC(=O)COc1ccc(-c2ccc(F)cc2)cc1C=O	TIM10 inh 74.2, tim10-1 inh 61.9 | tim10-1 conf 65.3 | tim10 confirm 80.2
Cc1cc(Sc2nc(N)ncc2[N+](=O)[O-])ncn1	TIM10 inh 49, tim10-1 inh 51 | tim10-1 conf 48 | tim10 confirm 32
O=C1C(Nc2ccccc2)=C(N2CCCCC2)C(=O)c2ccccc21	none
CCOC(=O)N1CCN(S(=O)(=O)/C=C/c2ccccc2)CC1	none
CS(=O)(=O)c1ccc(C(=O)OCc2nnc(-c3ccc(Cl)cc3)o2)cc1[N+](=O)[O-]	TIM10 inh 51, tim10-1 inh 59 (no result: PfHsp90 yeast 2) | tim10-1 conf 56 | tim10 confirm 41
Cc1ccc(NS(=O)(=O)c2ccc(NC(=O)c3ccccc3C(=O)O)cc2)c(C)c1	none
CN(CCCn1ccc(NC(=O)OCc2ccccc2)nc1=O)Cc1ccco1	none (no result: tim23-1 inh, PfHsp90 yeast 2, SKKanGAS inh, TIM10 inh, tim10-1 inh)
CCOc1ccc(N2C(=O)CC(Sc3n[nH]c(-c4ccccc4)n3)C2=O)cc1 (configuration not stated)	TIM10 inh 57, tim10-1 inh 51 | tim10-1 conf 53 | tim10 confirm 36
